Results: PubChem BioAssay (Tox21)
Results filed as inconclusive are left out. Calls of active or inactive are those of the source. Calls follow the shape of the dose curve; as a rule, active = well fitted activation curve with a large enough effect in the signal ratio in the repeat runs (not every such curve was filed as active); inconclusive = weak or mixed curves; inactive = flat fitted curve, though single readings scatter; the % refers to the signal ratio.

Experiment: qHTS assay to identify small molecule agonists of H2AX (AID 1224845); also: potency is read from the fitted curve at half-maximal effect
Conditions: CHO-K1 phospho-H2AX Ser139 HTRF, 3 h; series mostly up to 154 µM; activation (H2AX phosphorylation): at the top concentration
Procedure, shortened: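 Phospho-H2AX Ser139 measured by HTRF (ex 320 nm; em 665 and 620 nm) after 24 hr antibody incubation. Compounds, 15 concentrations, 0.76% DMSO, were applied to CHO-K1 cells for 3hr at 37C before lysis.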
% is scaled to controls: 0 for no effect and ±100 for the full control effect.

Compound	activation (H2AX phosphorylation)	Potency
CCC(C)COC(C)=O (stereo unspecified)	-1.53% (inactive)	
CN(C)CCC=C1c2ccccc2C=Cc2ccccc21	-3.14% [at 70.9 µM] (inactive)	
C1COC1	3.08% (inactive)	
O=Cc1c2ccccc2c(Cl)c2ccccc12	4.48% [at 70.9 µM] (inactive)	
CC(C)(O)c1ccc(CNC(=O)c2cccnc2Oc2ccc3nonc3c2)cc1	-1.52% (inactive)	
COc1ccccc1Oc1c(NS(=O)(=O)c2ccc(C(C)(C)C)cc2)nc(-c2ncccn2)nc1OCCO	4.18% [at 70.9 µM] (inactive)	
C=COCC(C)C	-5.3% (inactive)	
C[C@@H]1CN(CCCn2c3ccccc3c3ccccc32)C[C@H](C)N1	0.645% [at 70.9 µM] (inactive)	
C[C@]1(Cn2ccnn2)[C@H](C(=O)O)N2C(=O)C[C@H]2S1(=O)=O	0.614% [at 70.9 µM] (inactive)	
Cc1cc(C)cc(N)c1	-1.3% (inactive)	
CC1CC(OC(=O)C(O)c2ccccc2)CC(C)(C)N1C (stereo unspecified)	0.0098% [at 70.9 µM] (inactive)	
O=C(O)c1cccc(-c2noc(-c3ccccc3F)n2)c1	-3.88% [at 70.9 µM] (inactive)	
CCCCN(CCCC)C(C(N)=O)c1ccc(OC)cc1 (stereo unspecified)	-2.96% [at 70.9 µM] (inactive)	
CC1=C(CC=O)C(C)(C)CCC1	0.238% (inactive)	
COC(=O)C1=C(C)NC(C)=C(C(=O)O[C@@H]2CCCN(Cc3ccccc3)C2)[C@@H]1c1cccc([N+](=O)[O-])c1	-1.34% [at 70.9 µM] (inactive)	
CC(C)=CCC/C(C)=C/CC/C(C)=C/CCC(=O)OC/C=C(\C)CCC=C(C)C	-2.55% [at 70.9 µM] (inactive)	
CC[N+](CC)(CCNC(=O)C(=O)NCC[N+](CC)(CC)Cc1ccccc1Cl)Cc1ccccc1Cl	-0.99% [at 70.9 µM] (inactive)	
Cc1cscn1	-1.8% (inactive)	
CC(C)c1nc(CN(C)C(=O)N[C@H](C(=O)N[C@@H](Cc2ccccc2)C[C@H](O)[C@H](Cc2ccccc2)NC(=O)OCc2cncs2)C(C)C)cs1	0.716% [at 70.9 µM] (inactive)	
CN1C(=O)OC(C)(C)C1=O	-2.25% (inactive)	

Compound	activation (H2AX phosphorylation)	Potency
CC(C)C(O)(c1ccc(OC(F)(F)F)cc1)c1cncnc1 (stereo unspecified)	-4.28% (inactive)	
Cc1cccc(N(C)C(=S)Oc2ccc3c(c2)CCC3)c1	-0.629% [at 70.9 µM] (inactive)	
NC1[C@H]2CN(c3nc4c(cc3F)c(=O)c(C(=O)O)cn4-c3ccc(F)cc3F)C[C@@H]12 (stereo partly specified)	5.21% [at 70.9 µM] (inactive)	
CCCCCCCCCCCCCCN(CCO)CCO	8.47% (inactive)	
O=C(O)CCc1nc(-c2ccccc2)c(-c2ccccc2)o1	2.76% [at 70.9 µM] (inactive)	
CC=C(Cl)Cl	-0.517% (inactive)	
CN1C(=O)N(c2ccccc2Br)Cc2cnc(Nc3ccc4c(c3)OCC(CO)O4)nc21 (stereo unspecified)	10.5% (inactive)	
CCCCC(CC)COP(=O)(O)O (stereo unspecified)	-0.255% (inactive)	
C1C[C@@H]2[C@H]3CC[C@H](C3)[C@@H]2C1	2.71% (inactive)	
CCOc1ccc(Cc2nccc3cc(OCC)c(OCC)cc23)cc1OCC	8.94% [at 70.9 µM] (inactive)	
CC/C=C1/OC(=O)c2ccccc21	3.55% (inactive)	
CNC(=O)c1cnn(-c2nc(N)c3ncn([C@@H]4O[C@H](CO)[C@@H](O)[C@H]4O)c3n2)c1	-0.0319% [at 70.9 µM] (inactive)	
COc1cc(C(=O)NCCCCCC(=O)O)cc(OC)c1OC	-0.157% [at 70.9 µM] (inactive)	
CN1CCCN=C1COC(=O)C(O)(c1ccccc1)C1CCCCC1 (stereo unspecified)	-0.883% [at 70.9 µM] (inactive)	
CCCCCC[C@@H](O)C/C=C\CCCCCCCC(=O)O	0.472% (inactive)	
COc1ncnc(NS(=O)(=O)c2ccc(N)cc2)c1OC	-0.652% [at 70.9 µM] (inactive)	
CCOC(=O)c1ccc(OCCN2C[C@H](O)[C@@H](O)[C@H](O)[C@H]2CO)cc1	0.278% [at 70.9 µM] (inactive)	
Nc1nnc(-c2ccc([N+](=O)[O-])o2)o1	2.87% (inactive)	
CC(CCC(=O)O)C(=O)O (stereo unspecified)	-1.37% (inactive)	
COc1cc(Nc2c(C#N)cnc3cc(OCCCN4CCN(C)CC4)c(OC)cc23)c(Cl)cc1Cl		7.8 µM (active)

Experiment: qHTS assay to identify small molecule agonists of the hypoxia (HIF-1) signaling pathway (AID 1224846)
Conditions: HRE-bla ME-180 cells, beta-lactamase ratio, 17 h; series mostly up to 76.8 µM; activation: at the top concentration
Procedure, shortened: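 Beta-lactamase FRET read-out (CCF4-AM substrate) from ME-180 cells carrying an HRE-driven bla reporter, after 17 hrs compound exposure at 37C/5% CO2. Cells were seeded at 2,000 per well in 0.5% dialyzed FBS medium and preincubated 5 hrs.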

Compound	activation
C1COC1	0% (inactive)
COc1ccccc1Oc1c(NS(=O)(=O)c2ccc(C(C)(C)C)cc2)nc(-c2ncccn2)nc1OCCO	1.15% [at 35.5 µM] (inactive)
C[C@@H]1CN(CCCn2c3ccccc3c3ccccc32)C[C@H](C)N1	1.78% [at 35.5 µM] (inactive)
C[C@]1(Cn2ccnn2)[C@H](C(=O)O)N2C(=O)C[C@H]2S1(=O)=O	-1.34% [at 35.5 µM] (inactive)
Cc1cc(C)cc(N)c1	-0.47% (inactive)
O=C(O)c1cccc(-c2noc(-c3ccccc3F)n2)c1	-0.628% [at 35.5 µM] (inactive)
CCCCN(CCCC)C(C(N)=O)c1ccc(OC)cc1 (stereo unspecified)	0.237% [at 35.5 µM] (inactive)
CC1=C(CC=O)C(C)(C)CCC1	-0.722% (inactive)
CC(C)=CCC/C(C)=C/CC/C(C)=C/CCC(=O)OC/C=C(\C)CCC=C(C)C	-0.704% [at 35.5 µM] (inactive)
Cc1cscn1	-0.18% (inactive)
CC(C)c1nc(CN(C)C(=O)N[C@H](C(=O)N[C@@H](Cc2ccccc2)C[C@H](O)[C@H](Cc2ccccc2)NC(=O)OCc2cncs2)C(C)C)cs1	-0.876% [at 35.5 µM] (inactive)
CC(C)C(O)(c1ccc(OC(F)(F)F)cc1)c1cncnc1 (stereo unspecified)	-0.585% (inactive)
Cc1cccc(N(C)C(=S)Oc2ccc3c(c2)CCC3)c1	1.21% [at 35.5 µM] (inactive)
CC=C(Cl)Cl	0.794% (inactive)
CCCCC(CC)COP(=O)(O)O (stereo unspecified)	1.53% (inactive)
C1C[C@@H]2[C@H]3CC[C@H](C3)[C@@H]2C1	-1.18% (inactive)
CCOc1ccc(Cc2nccc3cc(OCC)c(OCC)cc23)cc1OCC	0.643% [at 35.5 µM] (inactive)
CNC(=O)c1cnn(-c2nc(N)c3ncn([C@@H]4O[C@H](CO)[C@@H](O)[C@H]4O)c3n2)c1	-1.71% [at 35.5 µM] (inactive)
CCOC(=O)c1ccc(OCCN2C[C@H](O)[C@@H](O)[C@H](O)[C@H]2CO)cc1	-0.651% [at 35.5 µM] (inactive)
Nc1nnc(-c2ccc([N+](=O)[O-])o2)o1	0.869% (inactive)
COc1cc(Nc2c(C#N)cnc3cc(OCCCN4CCN(C)CC4)c(OC)cc23)c(Cl)cc1Cl	-0.379% [at 35.5 µM] (inactive)
